D2 ag-1 – Beta-Arrestin HTS for Positive Allosteric Modulators of the Human D2 Dopamine Receptor: Agonists; D(2) dopamine receptor (Homo sapiens), P14416; DiscoveRx PathHunter D2 beta-arrestin, luminescence, 90 min; 100% = 57 uM dopamine signal; activation, % (concentration not given with the values); 360,000 tested, 0.084% active; AID 624465, 2012; in the data active = activation above about 40%
Target sequence (P14416 whole entry, looked up): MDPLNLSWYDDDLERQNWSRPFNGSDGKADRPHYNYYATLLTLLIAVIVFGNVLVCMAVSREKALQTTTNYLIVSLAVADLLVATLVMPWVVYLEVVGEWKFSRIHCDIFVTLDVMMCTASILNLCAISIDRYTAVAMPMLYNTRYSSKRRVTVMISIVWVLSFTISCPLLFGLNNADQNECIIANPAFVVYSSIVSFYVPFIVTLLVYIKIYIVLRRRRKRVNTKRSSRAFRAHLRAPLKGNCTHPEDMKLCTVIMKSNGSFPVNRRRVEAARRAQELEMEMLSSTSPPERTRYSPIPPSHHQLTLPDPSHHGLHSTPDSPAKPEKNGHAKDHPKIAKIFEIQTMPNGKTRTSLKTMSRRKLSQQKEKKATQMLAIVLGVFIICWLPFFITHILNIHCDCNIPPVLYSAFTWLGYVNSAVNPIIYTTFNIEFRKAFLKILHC
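DiscoveRx PathHunter D2 beta-arrestin cells (2,100/well) attached overnight, then compound-stimulated 90 min at 37 C in HBSS/10 mM HEPES/0.1% Tween-20 buffer; beta-galactosidase complementation read by luminescence after 1 h at ambient temperature. Dopamine 57 uM final (EC100) as control.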
D2 PAM-1 – HTS Assay for Positive Allosteric Modulators of the Human D2 Dopamine Receptor: Primary Screen for Potentiators; potentiation, % at 10 µM; AID 485347, 2010; D(2) dopamine receptor (Homo sapiens), P14416; 340,000 tested, 0.34% active; HEK293 T-REx D2, calcium flux, EC20 dopamine potentiation;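 active = potentiation over 3 SD above the plate norm, cut at about 30% in these data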; note: 0% is about no effect
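Primary screen. Calcium kinetics in induced HEK293 T-REx D2 cells: compound pre-addition 180 s, EC20 dopamine, 180 s more.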
D2 antagonist – HTS Assay for Allosteric Antagonists of the Human D2 Dopamine Receptor: Primary Screen for Antagonists; 340,000 tested, 2% active; AID 485344, 2010; D(2) dopamine receptor (Homo sapiens), P14416; HEK293 TREx D2 cells, calcium flux, dopamine EC80; inhibition, % at 10 µM; in the data active = inhibition above about 30%; inactive = below that, where a call was filed; note: 0% is about no effect
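Tetracycline-induced HEK293 TREx cells expressing D2 receptor forced-coupled to calcium signalling, loaded with no-wash calcium dye. Compounds added and calcium flux read 180 s, then dopamine added at EC80 and read a further 180 s.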
D2 ag-2 – HTS Assay for Allosteric Agonists of the Human D2 Dopamine Receptor: Primary Screen for Agonists | activation, % at 2 µM | 340,000 tested, 0.53% active | D(2) dopamine receptor (Homo sapiens), P14416 | HEK293 T-REx D2 cells, calcium flux agonist mode;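 active = activation over 3 SD above normal in the single-dose calcium agonist read, cut at about 30% in these data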; note: 0% is about no effect
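Agonism is scored from calcium flux in a force-coupled, inducible HEK293 cell line expressing D2, read kinetically for 180 s after compound addition against dopamine controls.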
D2 PAM-2 – Beta-Arrestin HTS for Positive Allosteric Modulators of the Human D2 Dopamine Receptor: Potentiators | AID 624464, 2012 | D(2) dopamine receptor (Homo sapiens), P14416 | 360,000 tested, 0.23% active | potentiation, % (test concentration not listed) | DiscoveRx D2 beta-arrestin cells, luminescence, 90 min; 100% = 57 uM dopamine signal; in the data active = potentiation above about 50%
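PathHunter beta-arrestin assay in DiscoveRx D2 cells. Compounds were added with an EC20 of dopamine (50 nM final) for 90 min at 37 deg C. Luminescence was read 1 h after detection reagent, with 57 uM dopamine as the EC100 control.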
* = called active by the depositor; u = inconclusive; x = no result given. Compounds with a hit are over-represented: about 2.4% of the library has one in this group of screens.

SMILES	D2 ag-1	D2 PAM-1	D2 antagonist	D2 ag-2	D2 PAM-2
Cc1cccc(N2CCN(C(=O)COc3ccc4c(c3)CCC4)CC2)c1C	-1	3	-3	0	4
CCN(CC(=O)Nc1ccc(NC(C)=O)cc1)C(=O)c1c(C)nn(-c2ccc(F)cc2)c1Cl	2	x	x	x	0
CCN(CC)CCNC(=O)c1ccc(NC(=O)c2c(C)nn(-c3ccc(F)cc3)c2Cl)cc1	-3	-12	41*	0	-16
C(=Nc1ccc(Nc2ccccc2)cc1)c1ccc2ccccc2c1	10	-7	-9	0	52*
O=C(Nc1ccc(Oc2ccccc2)cc1)c1ccc2sc([C@H]3C[C@H](O)[C@@H](CO)O3)nc2c1	u	x	x	x	10
CC1CCC/C(=N/Nc2nc3ccccc3s2)C1 (stereo not drawn)	-12	5	-3	-1	-8
O=[N+]([O-])c1ccccc1/C=C/CN1CCN(Cc2ccc3c(c2)OCO3)CC1	3	-22	31*	2	-78
Cc1cc(N)nc(SCC(=O)N2C(C)CCCC2C)n1 (stereo not drawn)	0	34*	-23	1	-4
CCCCc1nn2c(=O)cc(COC(=O)C3CCCCC3)nc2s1	x	-9	x	1	x
O=C(CCN1C(=O)c2ccccc2S1(=O)=O)N1CCN(c2ccc(F)cc2)CC1	-6	-9	33*	0	-3
O=C(Nc1ccccc1C(=O)O)c1cccc(NS(=O)(=O)c2ccc(Br)cc2)c1	3	x	x	x	82*
Cc1ccc(NC2=C(NCCO)C(=O)c3ccccc3C2=O)cc1	8	10	-4	0	60*
CCn1ncc(C2=NOC(C(=O)NCc3ccc(OC)cc3)C2)c1C (stereo not drawn)	2	-17	6	31*	-7
CC(C)CNC(=O)C(=O)Nc1c2c(nn1-c1ccccc1)CS(=O)(=O)C2	x	0	x	x	x
O=C(/C=C/c1ccco1)NCC1OCCc2ccccc21 (stereo not drawn)	-3	-7	31*	1	-6
O=C1CCCCC1Nc1ccc2ccccc2c1 (stereo not drawn)	-8	x	x	x	-8
COc1ccc(C(CNC(=O)C(C)Oc2ccc(Br)cc2)N2CCCCC2)cc1 (stereo not drawn)	-5	-22	78*	1	-6
COc1ccc2c(C(=O)CN3CCSCC3)c[nH]c2c1	-4	15	10	-1	-3
COc1ccc(NC(=O)c2oc3ccc(S(=O)(=O)N4CCCCC4)cc3c2C)cc1Cl	x	14	x	0	x
O=C(CCN1C(=O)CSc2ccccc21)Nc1ccc(C(F)(F)F)cc1	3	-14	88*	1	-6
C=CCOc1ccc(/C=C(\C#N)C(=O)Nc2ccccn2)cc1	0	-5	-25	0	-3
Cc1ccc(C(=O)C2CCN(CC(=O)N3CCN(c4ccc(F)cc4)CC3)CC2)cc1	1	-14	51*	0	-13
Cc1ccc(SCCNS(C)(=O)=O)cc1	-1	36*	-12	0	-16
CCOc1ccc(NC(=O)CN(C)Cc2cc(=O)n3c(-c4ccccc4)csc3n2)cc1OCC	-3	4	41*	1	-4
O=C(CN1CCC(O)(c2cccc(F)c2)CC1)NCCc1c[nH]c2ccccc12	-4	-18	45*	-1	-24
SMILES	D2 ag-1	D2 PAM-1	D2 antagonist	D2 ag-2	D2 PAM-2
O=C(N/N=C/c1ccccc1O)C1CC(=O)N(c2ccc(Cl)cc2)C1 (stereo not drawn)	3	-23	35*	0	-19
Cc1noc(C)c1COC(=O)CCOc1ccccc1	-3	-4	-10	0	-7
CSc1ccc(S(=O)(=O)NCC(=O)OCC(=O)NCCc2ccccc2)cc1[N+](=O)[O-]	2	14	33*	-1	3
Cc1ccc(-n2c(=O)c3oc4ccccc4c3n(CC(=O)Nc3ccccc3)c2=O)cc1C	x	-7	x	1	x
CN1CCC(=C2c3ccccc3CCc3sccc32)CC1	-8	-26	86*	1	-36
COC(=O)N1CCCCC1c1cc(C(=O)Nc2cccc3c2CCCC3)no1 (stereo not drawn)	-4	x	x	x	4
CC(C)Cc1cc(CN2CCC(CO)(Cc3ccccc3)CC2)[nH]n1	0	-23	47*	-1	-18
CC(C)CNC(=S)Nc1ccccc1F	-3	34*	-3	-1	-11
CN(C(=O)c1ccc(Br)o1)C1CCS(=O)(=O)C1 (stereo not drawn)	1	9	37*	0	-1
COCCn1nnnc1SCC(=O)N1CCCCC1	-3	-7	34*	0	-6
CCN(CC)S(=O)(=O)c1cccc(C(=O)NCC2(N3CCOCC3)CCCCC2)c1	-4	3	39*	0	-2
c1coc(CNc2nc(-c3ccncc3)cs2)c1	2	32*	x	x	13
CCOc1ccccc1N1CCN(Cc2ccc(OC)c(OC)c2OC)CC1	-1	1	23	-3	-20
Cc1ccc(C)c(NC(=O)n2ncc3cc(Cl)ccc32)c1	x	0	x	3	x
CCCCNC(=O)C1(C)CCCCN1C(=O)c1cccs1 (stereo not drawn)	-2	x	x	x	-2
COc1ccc(N2CCN(CCCn3c(=S)[nH]c4ccccc4c3=O)CC2)cc1	8	-30	-41	0	-7
COc1ccccc1CNC(=O)Cn1c(=O)nc(-c2ccccc2)c2ccccc21	x	-1	x	2	x
O=C(CN1CCN(c2ccccn2)CC1)Nc1ccc(Oc2ccccc2)cc1	50*	x	x	x	10
Cc1[nH]c(=O)[nH]c(=O)c1S(=O)(=O)Nc1ccc(Oc2ccccc2)cc1	-2	6	-8	0	3
Cc1cc(Cl)ccc1NC(=O)CSc1nc2c(c(=O)[nH]1)CCC2	x	-22	x	x	x
Cc1ccc(C(C)C)c(OCCCN2CCc3ccccc3C2)c1	-3	-29	30*	0	-72
Cc1c(C(Nc2ccccn2)c2ccc(Cl)cc2)c(=O)n(-c2ccccc2)n1C (stereo not drawn)	1	26	0	0	7
COc1ccc(-n2nc(C(=O)NCC(=O)NCCc3ccc(OC)c(OC)c3)c3ccccc3c2=O)cc1Cl	u	55*	-21	1	23
Cc1nnc(Sc2nc3ccccc3o2)c2ccccc12	-3	32*	-10	0	-19
CCOc1ccccc1CN1CCN(C/C=C/c2ccc(OC)cc2)CC1CCO (stereo not drawn)	-4	-22	34*	4	-7
CCS(=O)(=O)c1ccccc1C(=O)NC1CCCc2ccccc21 (stereo not drawn)	3	7	12	-2	-5

Screens: PubChem, National Center for Advancing Translational Sciences (NCATS)
